In all, about 320,000 compounds went through this assay and about 3,300 (1%) were called active. Many of the other results were omitted from the sample, so actives are more common in it than they were. A number with no mark means an inactive call.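 How the source made its calls: active means every valid replicate shows activation above 250% relative to neutral control wells; inactive means the rest, any valid replicate at or below 250%.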

This experiment in a line: yeast Mot1-301 growth rescue at high temperature, primary screen, SUMOylation pathway inhibitor project, S. cerevisiae, ATP luminescence, 38.5C (AID 2716).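 Further: OY570 slx delta 5 strain wells were the positive control but not used for scaling.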 The conditions noted are these: S. cerevisiae Mot1-301 growth rescue, at 18.8 µM, active compounds read high, percent above DMSO median, 100 means doubled.
Regarding `CN(NC(=O)c1ccccc1)c1nc2ccccc2nc1C(F)(F)F`, the growth rescue was 29.8%.
Next, `COc1ccc(OCCCC(=O)Oc2ccc(OC)cc2)cc1`: -3.53%; `CCCCC1=CC2=CC(=O)C(C)(OC(=O)CC)C(=O)C2=CN1CCCOC(C)C` (stereo not drawn): 499% (active); `O=C1CCC/C(=N\NC(=O)NC2CCCCC2)C1`: -14.5%.
Next, `O=C(NCC#CCSc1nnc(-c2cccc3ccccc23)o1)c1cccs1`: -7.8%; `CCOC(=O)c1ccccc1N1C(=O)C2Sc3[nH]c(=O)sc3C(/C=C/c3ccccc3)C2C1=O` (stereo not drawn): 0.0979%; `CC(C)c1cc(C(=O)N/N=C/c2ccoc2)c(O)c(C(C)C)c1`: 2.88%.
As for `Cc1cc(S(=O)(=O)c2cc3ccc(O)c(C)c3oc2=O)ccc1F`, the growth rescue was 2.17%.
As to `O=C(NCCN1CCOCC1)/C(=C/c1ccc(F)cc1)NC(=O)c1ccccc1`, the growth rescue is 93.9%.
Under `CCN1CCN(C(=O)N(Cc2ccc(Cl)cc2)S(=O)(=O)c2ccc(C)cc2)CC1` stands 2.05%; under `COc1ccc(Cl)cc1NC(=O)Cn1nc(-c2ccc(C)cc2)n(C)c1=S`, 283%.
With `COc1ccc(C(=O)N/N=C2\CCS(=O)(=O)c3ccc(F)cc32)cc1OC`, the growth rescue was -16.6%.
On to `O=C(O)Cc1ccc(-c2ccccc2)cc1`, for which the growth rescue was 403% (active).
For the compound `CCc1noc(C)c1C(=O)Oc1ccc(N(C)S(=O)(=O)c2ccc(C)c(C)c2)cc1`, the growth rescue was -5.53%.
Consider `CCCCC(=O)N/N=C(\C)CC(=O)Nc1cc(Cl)ccc1OC`, for which the growth rescue is 1520% (active).
Next, `CCC/C=C(\CCC)C(NC(=O)Cc1ccccc1)c1ccc(C(=O)OC)cc1` (stereo not drawn): -14.4%; `COc1ccccc1Nc1nnc(SC(C)C(=O)NC2CC2)s1` (stereo not drawn): -11.6%.
Under `CCOc1ccc(C(C(=O)NCCOC)N(CCOC)C(=O)CCC(=O)Nc2ccccn2)cc1` (stereo not drawn) stands 0.544%.
On to `Cc1cc(Br)ccc1NC(=O)c1sc2ncn(CC(=O)N3CCN(c4ccccn4)CC3)c(=O)c2c1C`, for which the growth rescue is -24.4%.
Under `CCOc1ccc(C(C)C)cc1S(=O)(=O)n1nc(C)cc1C` stands -14.9%; under `COc1cc(-c2nc(S(=O)(=O)c3ccc(Cl)cc3)c(N(C)C)o2)cc(OC)c1OC`, 9.48%.
On to `COc1cc(/C=N/O)cc(Br)c1OS(=O)(=O)c1ccc(C)cc1`, for which the growth rescue was 13.1%.
For the compound `COc1ccc(OCC(=O)N2CCN(C(=O)COc3ccccc3)CC2)cc1`, the growth rescue is -6.56%.
Regarding `O=C1CC(c2ccccc2)C(=O)N1c1cccc(O)c1` (stereo not drawn), the growth rescue was 564% (active).
Under `Cc1ccccc1-c1nc(CS(=O)(=O)CC(=O)NC(C)c2ccccc2)c(C)o1` (stereo not drawn) stands 5.04%; under `CC(Sc1ncnc2c1cnn2-c1ccccc1)C(=O)Nc1ccc(N2CCOCC2)cc1` (stereo not drawn), -16.6%; under `CCOC(=O)C1(Cc2cccc(OC)c2)CCCN(C(=O)CCSC)C1` (stereo not drawn), -10.8%.
Next, `COc1ccccc1CSc1ncc(-c2ccc([N+](=O)[O-])cc2)[nH]1`: 1260% (active); `Cc1ccc(S(=O)(=O)N2[C@@H](c3cccc4ccccc34)C(C(=O)O)=C[C@H]2C(C)(C)C)cc1`: 29.9%.
Under `O=C(CSc1nnc(-c2ccccn2)n1-c1ccccc1)Nc1ccc2c(c1)OCO2` stands 354% (active); under `CCc1nc2ccccc2c(C(=O)NCc2ccc(OC)cc2)c1C`, -10.8%.
Turning to `C[C@H](CO)N1C[C@H](C)[C@H](CN(C)CC2CC2)Oc2ccc(NC(=O)CCN3CCOCC3)cc2C1=O`, the growth rescue was -13.9%.
Next, `CCc1nc2ccccc2c(C(=O)OC2CCCCC2=O)c1C` (stereo not drawn): 377% (active); `COc1ccc(C)cc1N(C(=O)Cn1nnc(-c2ccc(C)o2)n1)C(C(=O)NC1CCCC1)c1ccncc1` (stereo not drawn): -11.2%; `O=C(CN1CCN(c2ccccn2)CC1)Nc1ccc(Br)cc1`: 5.41%.
Under `Cc1ccc(CN2CCCOCCS2(=O)=O)cc1` stands -17.5%; under `O=C(CCNC(=O)c1ccc(Br)cc1)NCCCc1ccccc1`, 0.819%; under `COc1ccc(CNS(=O)(=O)c2ccc(NC(=O)N3CCCCC3)cc2)cc1`, 1.4%.
Next, `CCOC(=O)C1(Cc2cccc(OC)c2)CCCN(S(=O)(=O)c2cccnc2)C1` (stereo not drawn): 568% (active).
On to `Cc1cc(C)cc(C(=O)NC2C(=O)N3C(C(=O)O)=C(CSc4nnc(C)s4)CSC23)c1` (stereo not drawn), for which the growth rescue is -7.63%.
Under `CCC1(CC)NC(=O)N(CC(=O)OCC(=O)Nc2ccc(C(F)(F)F)cc2)C1=O` stands 154%; under `COC(=O)c1cc(NC2c3ccccc3C(=O)N2c2ccc(Cl)cn2)cc(C(=O)OC)c1` (stereo not drawn), -1.41%; under `O=C1C=CN2CCCC2CC1` (stereo not drawn), 51.5%.
Under `Cc1nn(CCOc2ccccc2)c(=O)n1-c1ccccc1F` stands 1160% (active).
Turning to `CCCCNC(=O)c1ccccc1NC(=O)c1ccccc1N(C)S(C)(=O)=O`, the growth rescue is -4.15%.
Consider `S=C(c1ccc(-c2ccccc2)o1)N1CCCCC1`, for which the growth rescue is 32.2%.
Under `CC(=O)N1CCN(S(=O)(=O)c2ccc(C)c([N+](=O)[O-])c2)C1C(C)C` (stereo not drawn) stands -18.3%; under `CCc1ccccc1NC1c2ccccc2C(=O)N1c1cccnc1` (stereo not drawn), 462% (active).
Turning to `CCC(C)(C)NC(=O)C(c1cccc(OC)c1OC)N(CC(C)C)C(=O)CCC(=O)Nc1cc(C)on1` (stereo not drawn), the growth rescue is 13.1%.
With `Cc1cccc(C(=O)N[C@H](C(=O)NCc2cccs2)C(C)C)c1`, the growth rescue is 14.3%.
Next, `CC1=CC(=O)C=CC1(C)C(Cl)(Cl)Cl` (stereo not drawn): 385% (active); `Cc1c(C(N)=O)sc2ncn(CCOc3ccccc3)c(=O)c12`: -2.19%.
Under `COc1cccc2cc(C(=O)NCc3ccc(C)cc3)c(=N)oc12` stands -7.41%; under `COc1ccc(C2CC(=O)Nc3sc(=N)c4c(N)c(C#N)c(N)nc4c32)cc1OC` (stereo not drawn), -31.5%.
Take `Cc1ccc(-n2c(SCC(=O)Nc3ccc4c(c3)OCO4)nnc2-c2ccoc2C)cc1`: the growth rescue is -1.21%.
As for `CCN(C(=O)COC(=O)Cc1c(F)cccc1Cl)c1c(N)n(Cc2ccccc2)c(=O)[nH]c1=O`, the growth rescue is -1.24%.
Next, `O=C(Nc1ccccc1N1CCN(c2ccccc2)CC1)c1cccc(F)c1`: 516% (active).
For the compound `Cc1cc(C)nc(SCc2nnc(SCC(=O)Nc3ncc(C)s3)n2Cc2ccco2)n1`, the growth rescue was -12%.
Consider `COc1ccc(CNC(=O)c2cc(C(=O)C3CC3)c[nH]2)cc1`, for which the growth rescue is -7.94%.
Next, `COC(=O)C1CCN(CC(N)=O)CC1`: -5.03%; `O=c1c2cc([N+](=O)[O-])ccc2nc2n1CCC2`: 12%.
Under `O=C(Nc1ccccc1)Nc1ccc(C(F)(F)F)cn1` stands -19.3%; under `Cc1cc(Nc2ccc(C(=O)N3CCCCC3)cc2)c2cccc(C)c2n1`, 397%.
Under `CC(C)(C)c1nnc(N/N=C/c2ccc(O)cc2)n(N)c1=O` stands -10.1%; under `O=C(CSCc1ccc(Cl)cc1)N1CCN(Cc2ccc3c(c2)OCO3)CC1`, 194%; under `Cc1ccc(NC(=O)N2CCC(O)(c3cccnc3)CC2)cc1`, 356% (active).
Consider `O=C(NC1CCN(C(=S)NCc2ccco2)CC1)c1ccc(F)cc1`, for which the growth rescue was -3%.
Next, `O=C(NCc1ccccc1Cl)NC(=O)c1csc([N+](=O)[O-])c1`: -7.29%; `O=C(Oc1ccc(Br)cc1)c1cccnc1`: 1.84%.
Under `COc1ccc(N2CCN(C3CC(=O)N(c4ccc5c(c4)OCCO5)C3=O)CC2)cc1` (stereo not drawn) stands 21.5%.
`CCCn1nc(C(=O)NNC(=O)CCOc2ccccc2OCC)c2ccccc2c1=O`: the growth rescue is 2.71%.
Under `O=C(COc1ccccc1[N+](=O)[O-])NC1CC1` stands 1.86%.
Next, `CC1CC(C)CN(C(=O)CCNC(=O)Cn2cnc3ccccc3c2=O)C1` (stereo not drawn): 0.101%; `O=C(c1ccc(F)cc1)n1c(=S)nc2ccccn21`: -34.1%.
`COC(=O)c1cc(S(=O)(=O)Nc2ccc(C)c(F)c2)c[nH]1`: the growth rescue is -5.05%.
Next, `COC(=O)C1[C@H]2SC(C)(C)C(C(=O)OC)N2C(=O)N1Cc1nc2ccccc2s1` (stereo partly drawn): -13.8%; `N#CCCN1CCN(S(=O)(=O)c2ccc(S(=O)(=O)NC3CCCCC3)cc2)CC1`: 111%; `COC(=O)/C=C\C(=O)Nc1cccc([N+](=O)[O-])c1`: 362% (active).
As for `CCc1cc(C(=O)Nc2nnc(C3CC3)s2)sc1C`, the growth rescue was -5.84%.
For `CCCCCCOc1ccc(OC(=O)c2cccnc2)cc1`, the growth rescue was 329% (active).
With `Cc1ccc(C)c(S(=O)(=O)n2cnc3ccccc32)c1`, the growth rescue is 439% (active).
Under `COC(=O)C1(S(=O)(=O)C2(C(=O)OC)CCCC2)CCCC1` stands -10%.
With `COc1ccc(OCc2cn3c(C)cc(C)nc3n2)cc1`, the growth rescue was 1.72%.
Next, `COc1ccccc1NS(=O)(=O)c1ccc(C)c(C(=O)NNC(=O)c2csc(N3CCOCC3)n2)c1`: 6.56%; `COc1ccc(/C=C(/CC(=O)Nc2ccc(C)cc2)c2nc3ccccc3s2)cc1`: 7.28%.
Under `Cc1ccc(N2C(=O)C3N=NN(CC(=O)N4N=C(c5cccc6ccccc56)CC4c4ccccc4)C3C2=O)cc1` (stereo not drawn) stands 376% (active).
Under `Cc1ccnc(N2C(=O)c3ccccc3C2Nc2ccc3c(c2)OCCO3)c1` (stereo not drawn) stands -14%; under `Cn1c(=O)c2c(SCC(=O)NCC3CCCO3)nc(CC(C)(C)C)nc2n(C)c1=O` (stereo not drawn), 4.63%.
